Pf Dd2 inh – inhibitors of Plasmodium falciparum Dd2 growth. Potency, µM (doses to about 28.9 µM), usual class: inhibitors. P. falciparum Dd2 growth, SYBR Green, 72 h. 4.3% of 120,000 active; active = well fitted inhibition curve with a large enough effect; also: nearly all actives have a fitted effect of over 65% in size
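Infected erythrocytes (Dd2, 0.3% parasitemia, 2.5% hematocrit final) are added to compound in RPMI-1640/Albumax II medium, grown 72 h at 37C in low oxygen, then lysed with saponin/Triton-X containing SYBR Green and read by fluorescence.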
Numbers stand for hits; i = inactive; [ ] = remark or other dose. The entries come from a sample that favours hits as a whole.

SMILES	Pf Dd2 inh
COc1cccc(CN2C(=O)C3(SCC(=O)N3c3cc(C)cc(C)c3)c3ccccc32)c1 (centres undefined)	i
CCCN(CCC)CCNC(=O)C1CCN(c2nc3ccc(CC)cc3s2)CC1	7.1µM
COc1ccc(CNC(=O)C[C@@H]2CCNC[C@@H]2Cc2cc(CN3CCOCC3)on2)cc1	i
Cc1nn(C)c2ncc(C(=O)O)c(NC3CC(c4cc(=O)[nH]cn4)C3)c12 (centres undefined)	i
O=[S+]1([O-])NC2(CCN(Cc3ccncc3)CC2)COc2ccccc21	i
Cc1ncc2c(c1CNC(=O)c1cccc(N3CCOCC3)c1)CCNC2	i
C[S+](=O)([O-])c1ccc(-c2nc(C(=O)N3CCCC3)n3ccncc23)cc1	13µM
CCCSc1ncc(CN2CCCC3(CCNC3)C2)cn1 (centres undefined)	i
COc1ccc(C(=O)N2C(C(=O)N3CCCC3)COC23CCN(C(=O)Cc2ccccc2)CC3)cc1 (centres undefined)	i
CN(C)c1ccc(-c2nnc([C@H]3CCN(C(=O)CCC(=O)O)C3)o2)cc1	i
COc1ccc(C2Nc3ccccc3-c3cc(C)nn32)cc1OC (centres undefined)	i
O=c1c2oc3ccccc3c2n(Cc2cccc(C(F)(F)F)c2)c(=O)n1Cc1ccc2c(c1)OCO2	7.94µM
CC(C)C(=O)N1CCCCCNC(=O)[C@@H]2CCCC[C@@H]21	i
CC(C)(C)c1nc(C(=O)N2CCN(c3ncccn3)CC2)n2ccncc12	5µM
CC1=C[C@@H](CNC(=O)CCCC(=O)O)[C@H](C(C)C)C[C@H]1Cc1nc2ccccc2[nH]1	i
O=C(c1ccc(N2CCC(NCC(c3ccccc3)c3ccccc3)CC2)cc1)N1CCCC(O)C1 (centres undefined)	11µM
COc1ccc(C(=O)N2CCOCC(O)(CN3CCCC3)C2)c(OC)c1 (centres undefined)	i
CN(CC1(CO)CCC1)C(=O)c1cc(COc2ccccc2F)[nH]n1	i
Cn1ccnc1-c1ccc(N2CC[C@@]3(O)CCN(S(C)(=O)=O)C[C@H]3C2)nn1	i
CCC(Cn1nnc2ccccc2c1=O)NC(=O)Nc1ccc(C)cc1 (centres undefined)	i
CC1CN(C(=O)N2CCC(C(=O)NCCC3=CCCCC3)CC2)c2cc(Cl)ccc2O1 (centres undefined)	i[5.79 µM]
CCOc1ccc(-n2c(=O)c3c4c(sc3n(Cc3cc(=O)n5cc(Cl)ccc5n3)c2=O)CCC4)cc1	i
CCOC(=O)c1ccc(Nc2nc(C(=O)OCC)nc3ccccc23)cc1	i
COc1ccc(CCC(=O)N2CCC[C@H]2c2nc(-c3ccc(OC)c(OC)c3)no2)cc1	i
c1ccc(CCc2noc(-c3ccc(N4CCCOCC4)nc3)n2)cc1	i
SMILES	Pf Dd2 inh
O=C(c1cccc(F)c1)N1CCOC[C@H](Oc2ccc(C(F)(F)F)cn2)C1	i
NCCCC(=O)N1CCCCC1c1nnc2n1CCNC2 (centres undefined)	i
COc1ccc(-c2nc3c(c(SC)n2)Cc2c(CO)cnc(C)c2O3)cc1	i
COCC(=O)Nc1ccc(-c2noc([C@@H]3CCCN3Cc3ccc(F)cc3)n2)cn1	i
COc1cc(OC)c(OC)cc1CN1CCc2nc(N3CCN(c4ncccn4)CC3)ncc2C1	7.94µM
NC(=O)CN1C(=O)CO[C@H]2CN(CC3CCCCC3)C[C@H]21	i
Cc1ccc(-c2cnc([C@@H]3COCCN3Cc3cnc[nH]3)[nH]2)cc1	i
COc1cccc(NC(=O)N2CCC(Oc3ncccc3C(=O)N3CCOCC3)C2)c1 (centres undefined)	i
Cc1ccc(S(=O)(=O)N2CC[C@H](c3n[nH]c(C)n3)[C@H](NC(=O)CN(C)C)C2)cc1	i
COc1cc2c(cc1OC)C(COc1ccc(F)cc1)N(C(=O)C(C)C)CC2 (centres undefined)	i
CCN1C(=O)C2CC3(CCN(Cc4ccc(C)s4)CC3)CN2C1=O (centres undefined)	i
COc1ccc(S(=O)(=O)N2CCc3nnc([C@@H]4C[C@@H](O)CN4C)n3CC2)cc1	i
CCOc1ccc(-c2cnc(-c3cnc(CC)nc3)[nH]2)cc1OCC	10µM
O=C1CO[C@H](c2ccc(NC(=O)C3CCCCC3)cc2)[C@@H](CO)N1	i
COc1ccc(CN2CCNc3cnc(OCc4cccnc4)cc3C2)cc1O	i
CCc1noc(-c2ccn3c(CNC(=O)c4cc(C)ccc4C)nnc3c2)n1	i
O=C1CC(c2ccccc2)N(C(=O)CNS(=O)(=O)c2cccnc2)CCCCCN1 (centres undefined)	i
COC(=O)C1=C(C)N=C2SC=C(CC(=O)NCC3CCCO3)N2C1c1ccc(C)cc1C (centres undefined)	i
CCOC(=O)c1ccc(N2C(=O)c3n[nH]c(-c4cccs4)c3C2c2ccc(C)cc2)cc1 (centres undefined)	i
Cc1ccccc1-c1nnc(CN2CCN(c3cc(Cl)ccc3C)CC2)o1	i
COCc1c(C(=O)N2CCCn3ccnc3C2C(C)C)noc1C (centres undefined)	i

High-throughput results as filed in PubChem.
